# Measurements taken from paper PMC5540273 (PLoS ONE, 2017).
# Assays:
# Conditions in all cases: concentration: 1 μM, replicates: in singlicate; n = 1
# PRKD3 = test system: PRKD3
# PRKG1 = test system: PRKG1
# PRKG2 = test system: PRKG2
# PRKR = test system: T1, PRKR
# T1 construct: gene EIF2AK2
# PRKX = test system: PRKX
# PRP4 = test system: PRP4
# PYK2 = test system: T2, PYK2
# T2 construct: gene PTK2B
# QSK = test system: QSK
# RAF1 = test system: RAF1
# RET = test system: RET
# RIOK1 = test system: RIOK1
# RIOK2 = test system: RIOK2
# RIOK3 = test system: RIOK3
# RIPK1 = test system: RIPK1
# RIPK2 = test system: RIPK2
# RIPK4 = test system: RIPK4
# RIPK5 = test system: RIPK5
# ROCK1 = test system: ROCK1
# ROCK2 = test system: ROCK2
# ROS1 = test system: ROS1
# 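Also: KINOMEscan kinase panel screen.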
structure (smiles),measurement,setting,value
O=c1[nH]cc(-c2ccc(N3CCOCC3)cc2)c2sc(-c3cn[nH]c3)cc12 [GSK2276055],%Inh,PRKD3,4%
same,%Inh,PRKG1,0%
same,%Inh,PRKG2,10%
same,%Inh,PRKR,34%
same,%Inh,PRKX,10%
same,%Inh,PRP4,0%
same,%Inh,PYK2,0%
same,%Inh,QSK,11%
same,%Inh,RAF1,0%
same,%Inh,RET,3%
same,%Inh,RIOK1,37%
same,%Inh,RIOK2,76%
same,%Inh,RIOK3,25%
same,%Inh,RIPK1,18%
same,%Inh,RIPK2,0%
same,%Inh,RIPK4,12%
same,%Inh,RIPK5,10%
same,%Inh,ROCK1,0%
same,%Inh,ROCK2,0%
same,%Inh,ROS1,0%
Cc1ccc(C(=O)N2CC[C@@H](O)C2)cc1-n1c(C)cc(OCc2ccc(F)cc2F)c(Br)c1=O,%Inh,PRKD3,7%
same,%Inh,PRKG1,6%
same,%Inh,PRKG2,0%
same,%Inh,PRKR,0%
same,%Inh,PRKX,0%
same,%Inh,PRP4,20%
same,%Inh,PYK2,2%
same,%Inh,QSK,0%
same,%Inh,RAF1,25%
same,%Inh,RET,10%
same,%Inh,RIOK1,12%
same,%Inh,RIOK2,0%
same,%Inh,RIOK3,29%
same,%Inh,RIPK1,0%
same,%Inh,RIPK2,46%
same,%Inh,RIPK4,0%
same,%Inh,RIPK5,0%
same,%Inh,ROCK1,0%
same,%Inh,ROCK2,0%
same,%Inh,ROS1,0%
CC(C)(C)c1ccc2nccc(Nc3cccc(O)c3)c2c1 [GW856795],%Inh,PRKD3,77%
same,%Inh,PRKG1,1%
same,%Inh,PRKG2,4%
same,%Inh,PRKR,0%
same,%Inh,PRKX,0%
same,%Inh,PRP4,27%
same,%Inh,PYK2,0%
same,%Inh,QSK,0%
same,%Inh,RAF1,0%
same,%Inh,RET,94.7%
same,%Inh,RIOK1,21%
same,%Inh,RIOK2,0%
same,%Inh,RIOK3,24%
same,%Inh,RIPK1,0%
same,%Inh,RIPK2,34%
same,%Inh,RIPK4,43%
same,%Inh,RIPK5,0%
same,%Inh,ROCK1,55%
same,%Inh,ROCK2,30%
same,%Inh,ROS1,0%
CC(=O)N1CCN(c2ccc(Nc3nccc(-c4sc(C(C)C)nc4-c4cccc(NS(=O)(=O)c5cccc(Cl)c5)c4)n3)cn2)CC1 [GSK1660437],%Inh,PRKD3,100%
same,%Inh,PRKG1,25%
same,%Inh,PRKG2,0%
same,%Inh,PRKR,0%
same,%Inh,PRKX,5%
same,%Inh,PRP4,2%
same,%Inh,PYK2,0%
same,%Inh,QSK,10%
same,%Inh,RAF1,86%
same,%Inh,RET,54%
same,%Inh,RIOK1,19%
same,%Inh,RIOK2,10%
same,%Inh,RIOK3,4%
same,%Inh,RIPK1,0%
same,%Inh,RIPK2,93.2%
same,%Inh,RIPK4,0%
same,%Inh,RIPK5,37%
same,%Inh,ROCK1,0%
same,%Inh,ROCK2,18%
same,%Inh,ROS1,21%
O=C(Nc1cccc(Oc2ccc3nc(NC(=O)C4CC4)cn3n2)c1)c1ccccc1C(F)(F)F,%Inh,PRKD3,0%
same,%Inh,PRKG1,0%
same,%Inh,PRKG2,0%
same,%Inh,PRKR,8%
same,%Inh,PRKX,5%
same,%Inh,PRP4,5%
same,%Inh,PYK2,6%
same,%Inh,QSK,0%
same,%Inh,RAF1,76%
same,%Inh,RET,99.9%
same,%Inh,RIOK1,64%
same,%Inh,RIOK2,0%
same,%Inh,RIOK3,76%
same,%Inh,RIPK1,15%
same,%Inh,RIPK2,11%
same,%Inh,RIPK4,0%
same,%Inh,RIPK5,0%
same,%Inh,ROCK1,0%
same,%Inh,ROCK2,0%
same,%Inh,ROS1,0%
O=C(O)C(F)(F)F.O=C(O)C(F)(F)F.O=c1[nH]ccc2nc(N[C@@H]3CCCNC3)nc(Nc3ccc(S(=O)(=O)N4CCOCC4)cc3)c12 [GSK2177277],%Inh,PRKD3,100%
same,%Inh,PRKG1,66%
same,%Inh,PRKG2,96.5%
same,%Inh,PRKR,86%
same,%Inh,PRKX,94.6%
same,%Inh,PRP4,92.9%
same,%Inh,PYK2,98.9%
same,%Inh,QSK,85%
same,%Inh,RAF1,0%
same,%Inh,RET,99.9%
same,%Inh,RIOK1,100%
same,%Inh,RIOK2,65%
same,%Inh,RIOK3,82%
same,%Inh,RIPK1,0%
same,%Inh,RIPK2,0%
same,%Inh,RIPK4,95.9%
same,%Inh,RIPK5,98.3%
same,%Inh,ROCK1,99.6%
same,%Inh,ROCK2,92.8%
same,%Inh,ROS1,71%
Cl.Cl.NCC(NC(=O)c1cc(-c2ccccc2)c(-c2ccnc3[nH]ccc23)s1)c1ccccc1 (stereo not drawn) [GSK1321561],%Inh,PRKD3,38%
same,%Inh,PRKG1,70%
same,%Inh,PRKG2,18%
same,%Inh,PRKR,3%
same,%Inh,PRKX,76%
same,%Inh,PRP4,5%
same,%Inh,PYK2,0%
same,%Inh,QSK,14%
same,%Inh,RAF1,18%
same,%Inh,RET,35%
same,%Inh,RIOK1,69%
same,%Inh,RIOK2,45%
same,%Inh,RIOK3,88%
same,%Inh,RIPK1,24%
same,%Inh,RIPK2,24%
same,%Inh,RIPK4,0%
same,%Inh,RIPK5,0%
same,%Inh,ROCK1,99.8%
same,%Inh,ROCK2,98.9%
same,%Inh,ROS1,19%
COc1ccc(CNC(=O)NC2CCN(c3ccnc(Nc4ccc(F)cc4)n3)CC2)cc1 [GSK1379788],%Inh,PRKD3,0%
same,%Inh,PRKG1,0%
same,%Inh,PRKG2,0%
same,%Inh,PRKR,0%
same,%Inh,PRKX,5%
same,%Inh,PRP4,46%
same,%Inh,PYK2,0%
same,%Inh,QSK,0%
same,%Inh,RAF1,7%
same,%Inh,RET,0%
same,%Inh,RIOK1,28%
same,%Inh,RIOK2,0%
same,%Inh,RIOK3,0%
same,%Inh,RIPK1,0%
same,%Inh,RIPK2,0%
same,%Inh,RIPK4,12%
same,%Inh,RIPK5,0%
same,%Inh,ROCK1,12%
same,%Inh,ROCK2,31%
same,%Inh,ROS1,26%
O=C(Nc1cccc(-c2nn3ccccc3c2-c2ccnc(Nc3cccc(F)c3)n2)c1)c1c(F)ccc(F)c1Cl [GSK357952],%Inh,PRKD3,39%
same,%Inh,PRKG1,1%
same,%Inh,PRKG2,1%
same,%Inh,PRKR,0%
same,%Inh,PRKX,22%
same,%Inh,PRP4,8%
same,%Inh,PYK2,0%
same,%Inh,QSK,5%
same,%Inh,RAF1,79%
same,%Inh,RET,84%
same,%Inh,RIOK1,24%
same,%Inh,RIOK2,51%
same,%Inh,RIOK3,16%
same,%Inh,RIPK1,0%
same,%Inh,RIPK2,35%
same,%Inh,RIPK4,0%
same,%Inh,RIPK5,0%
same,%Inh,ROCK1,3%
same,%Inh,ROCK2,18%
same,%Inh,ROS1,18%
c1ccc(-c2n[nH]cc2Nc2ccnc3ccccc23)nc1 [GW694077],%Inh,PRKD3,100%
same,%Inh,PRKG1,5%
same,%Inh,PRKG2,0%
same,%Inh,PRKR,16%
same,%Inh,PRKX,0%
same,%Inh,PRP4,89%
same,%Inh,PYK2,0%
same,%Inh,QSK,0%
same,%Inh,RAF1,7%
same,%Inh,RET,0%
same,%Inh,RIOK1,99.2%
same,%Inh,RIOK2,86%
same,%Inh,RIOK3,100%
same,%Inh,RIPK1,0%
same,%Inh,RIPK2,11%
same,%Inh,RIPK4,96.4%
same,%Inh,RIPK5,85%
same,%Inh,ROCK1,98.2%
same,%Inh,ROCK2,97.8%
same,%Inh,ROS1,9%
COc1cc(Nc2nccc(N3CCC(NC(=O)Nc4cccc(C(C)=O)c4)C3)n2)cc(OC)c1OC (stereo not drawn) [GSK1379753],%Inh,PRKD3,0%
same,%Inh,PRKG1,0%
same,%Inh,PRKG2,0%
same,%Inh,PRKR,0%
same,%Inh,PRKX,37%
same,%Inh,PRP4,14%
same,%Inh,PYK2,0%
same,%Inh,QSK,0%
same,%Inh,RAF1,14%
same,%Inh,RET,0%
same,%Inh,RIOK1,73%
same,%Inh,RIOK2,0%
same,%Inh,RIOK3,65%
same,%Inh,RIPK1,9%
same,%Inh,RIPK2,22%
same,%Inh,RIPK4,48%
same,%Inh,RIPK5,0%
same,%Inh,ROCK1,25%
same,%Inh,ROCK2,7%
same,%Inh,ROS1,30%
Cc1ccc(C)c(NC(=O)NC2CCN(c3ccnc(Nc4ccc(F)cc4)n3)C2)c1 (stereo not drawn) [GSK1379720],%Inh,PRKD3,0%
same,%Inh,PRKG1,0%
same,%Inh,PRKG2,0%
same,%Inh,PRKR,0%
same,%Inh,PRKX,4%
same,%Inh,PRP4,51%
same,%Inh,PYK2,19%
same,%Inh,QSK,13%
same,%Inh,RAF1,14%
same,%Inh,RET,0%
same,%Inh,RIOK1,23%
same,%Inh,RIOK2,0%
same,%Inh,RIOK3,0%
same,%Inh,RIPK1,0%
same,%Inh,RIPK2,0%
same,%Inh,RIPK4,6%
same,%Inh,RIPK5,0%
same,%Inh,ROCK1,0%
same,%Inh,ROCK2,29%
same,%Inh,ROS1,0%
COc1cccc(C(=O)Nc2cccc(Oc3ccc4nc(NC(=O)C5CC5)cn4n3)c2)c1,%Inh,PRKD3,15%
same,%Inh,PRKG1,0%
same,%Inh,PRKG2,21%
same,%Inh,PRKR,0%
same,%Inh,PRKX,2%
same,%Inh,PRP4,0%
same,%Inh,PYK2,9%
same,%Inh,QSK,0%
same,%Inh,RAF1,96.8%
same,%Inh,RET,100%
same,%Inh,RIOK1,55%
same,%Inh,RIOK2,0%
same,%Inh,RIOK3,39%
same,%Inh,RIPK1,20%
same,%Inh,RIPK2,50%
same,%Inh,RIPK4,0%
same,%Inh,RIPK5,0%
same,%Inh,ROCK1,0%
same,%Inh,ROCK2,0%
same,%Inh,ROS1,0%
CCn1c(-c2nonc2N)nc2c(C#CC(C)(C)O)nc(OC[C@H](N)c3ccccc3)cc21 [GSK943949],%Inh,PRKD3,22%
same,%Inh,PRKG1,60%
same,%Inh,PRKG2,92.6%
same,%Inh,PRKR,0%
same,%Inh,PRKX,92.1%
same,%Inh,PRP4,10%
same,%Inh,PYK2,7%
same,%Inh,QSK,0%
same,%Inh,RAF1,11%
same,%Inh,RET,10%
same,%Inh,RIOK1,11%
same,%Inh,RIOK2,0%
same,%Inh,RIOK3,4%
same,%Inh,RIPK1,4%
same,%Inh,RIPK2,0%
same,%Inh,RIPK4,7%
same,%Inh,RIPK5,29%
same,%Inh,ROCK1,59%
same,%Inh,ROCK2,91.9%
same,%Inh,ROS1,2%
COc1cc(Nc2nccc(-c3c(-c4cccc(NC(=O)c5c(F)cccc5F)c4)nn4ncccc34)n2)cc(OC)c1OC [GSK327238],%Inh,PRKD3,0%
same,%Inh,PRKG1,24%
same,%Inh,PRKG2,15%
same,%Inh,PRKR,22%
same,%Inh,PRKX,0%
same,%Inh,PRP4,0%
same,%Inh,PYK2,72%
same,%Inh,QSK,17%
same,%Inh,RAF1,97.2%
same,%Inh,RET,99.7%
same,%Inh,RIOK1,20%
same,%Inh,RIOK2,5%
same,%Inh,RIOK3,24%
same,%Inh,RIPK1,16%
same,%Inh,RIPK2,99.4%
same,%Inh,RIPK4,4%
same,%Inh,RIPK5,0%
same,%Inh,ROCK1,12%
same,%Inh,ROCK2,14%
same,%Inh,ROS1,75%
